Data reported in PubChem BioAssay (NCI).
Compounds without any hit were thinned out: in the full panel of roughly 79,000, 15% have a hit. The source made the active and inactive calls. Cut-off read from the data, not from the text of the source: active = growth inhibition above about 70%; inactive = the rest.

Experiments:
[1] = NCI Yeast Anticancer Drug Screen. Data for the rad50 strain (AID 155);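 note: 0% = growth of vehicle-only cultures of the same strain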; conditions: S. cerevisiae rad50 strain growth inhibition; at 50.0 µM; active compounds read high
How it was run: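 Readout: growth inhibition relative to vehicle-treated cultures. Compound exposure was carried out in a genetically defined yeast strain deficient in DNA damage repair.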

[2] = NCI Yeast Anticancer Drug Screen. Data for the mec2-1 strain (AID 157); conditions: S. cerevisiae mec2-1 strain, at 50.0 µM, active compounds read high
How it was run: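 Vehicle-treated cultures served as reference for growth inhibition of compound-exposed mec2-1 yeast.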

[3] = NCI Yeast Anticancer Drug Screen. Data for the sgs1 mgt1 strain (AID 161);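 note: 0% = growth of cultures given vehicle only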; conditions: S. cerevisiae sgs1 mgt1 strain, at 50.0 µM, active compounds read high
How it was run: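 Test agents were incubated with a DNA-repair-mutant yeast strain. Growth was then read and compared against vehicle-treated controls.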

[4] = NCI Yeast Anticancer Drug Screen. Data for the cln2 rad14 strain (AID 165);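 note: 0% = growth equal to vehicle treated cultures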; conditions: S. cerevisiae cln2 rad14 strain, at 50.0 µM, active compounds read high
How it was run: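 Each compound was tested on cln2 rad14 yeast. Inhibition of growth was calculated against vehicle-exposed controls.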

[5] = NCI Yeast Anticancer Drug Screen. Data for the bub3 strain (AID 167); conditions: S. cerevisiae bub3 mutant strain, at 50.0 µM, active compounds read high
How it was run: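 Readout: yeast growth inhibition, expressed relative to vehicle-only wells. The test organism is a mutant strain from a panel with lesions in DNA repair or checkpoint genes.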

[6] = NCI Yeast Anticancer Drug Screen. Data for the mlh1 rad18 strain (AID 175); conditions: S. cerevisiae mlh1 rad18 strain growth inhibition; at 50.0 µM; active compounds read high
How it was run: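 Vehicle-treated cultures served as the reference for growth inhibition in a yeast strain carrying DNA damage repair alterations exposed to each compound.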

Measured: growth inhibition

O=C(Nc1ccc([N+](=O)[O-])cc1)c1ccc(Cl)cc1
inactive: [1] -4.7% | [2] 7.75% | [3] -1.35% | [4] -50.5% | [5] 5.15% | [6] -36.5%

COc1ccc(CCCN2c3ccccc3Sc3ccccc32)cc1
inactive: [1] -6.1% | [2] -3.35% | [3] -21.2% | [4] -23.9% | [5] -19.9% | [6] -5.7%

COC(=O)c1ccccc1NC(=O)c1ccccc1C(=O)O
inactive: [1] 6.4% | [2] 41% | [3] 35% | [4] -6.55% | [5] 28.5% | [6] 37.2%

CNc1ccccc1C(=O)N/N=C/c1cccc([N+](=O)[O-])c1
inactive: [1] -0.9% | [2] 1.05% | [3] -39% | [4] -8.6% | [5] 32.5% | [6] -8.9%

C[n+]1cccc(C(=O)O)c1
inactive: [1] 5.25% | [2] 2.75% | [3] 8.65% | [4] -9.05% | [5] 17.8% | [6] 10.1%

COc1ccc(Cl)cc1/C=C\C=N\OCC(=O)O
inactive: [1] 5.2% | [2] 1.85% | [3] 1.05% | [4] -43.6% | [5] -5.85% | [6] 7.25%

CCOC(=O)CSc1ncnc2nc[nH]c12
inactive: [1] 31.2% | [2] -9.35% | [3] -6% | [4] 6.25% | [5] 17% | [6] 9.75%

CN1C(=O)C=C(C=Nc2ccc(-c3ccccc3)cc2)C2CCCCC21 (configuration not stated)
inactive: [1] 0.85% | [2] -8.75% | [3] -8.05% | [4] 6.55% | [5] 11.5% | [6] 6.75%

OCCNc1nc(NCCO)c2cn[nH]c2n1
inactive: [1] 0.5% | [2] 0.45% | [3] -1.15% | [4] -12.7% | [5] 5.75% | [6] 0.55%

COC(=O)/C(C#N)=C/c1ccco1
inactive: [1] -34% | [2] 6.65% | [3] -14.2% | [4] 2.5% | [5] -2.05% | [6] -21.6%

c1ccc(N2C3Sc4ncccc4C2Sc2ncccc23)cc1
inactive: [1] -20.4% | [2] 2.8% | [3] 16.6% | [4] 6.1% | [5] -1.05% | [6] 7.85%

O=[N+]([O-])c1ccc(S(=O)(=O)N/N=C/c2cccc([N+](=O)[O-])c2)cc1
inactive: [1] -8.15% | [2] -13.2% | [3] 1.1% | [4] -15% | [5] 0.35% | [6] -12.1%

CC(=O)Nc1cc(C)c(C(=O)OC(=O)c2cc(C)c(NC(C)=O)cc2C)cc1C
inactive: [1] 22.4% | [2] -10.1% | [3] 5.1% | [4] -57.6% | [5] -0.85% | [6] 6.2%

O=[N+]([O-])c1cc(C2ON=C(c3ccccc3)N2C23CC4CC(CC(C4)C2)C3)ccc1Cl (configuration not stated)
inactive: [1] -9.1% | [2] 10.2% | [3] 2.7% | [4] 16% | [5] -0.85% | [6] -8.2%

CC(=O)/C(=C\c1ccc(/C=C(\C(C)=O)C(=O)CCN(C)C)cc1)C(=O)CCN(C)C
inactive: [1] 38.6% | [2] 58.5% | [3] 7.05% | [4] 5% | [5] 5.65% | [6] -19.6%

CC(=O)Nc1ccc(S(=O)(=O)CCN2C(=O)c3ccccc3C2=O)cc1
inactive: [1] -4.55% | [2] -8.85% | [3] 12.3% | [4] -62.5% | [5] 4.35% | [6] -16.8%

N.N.N.N.N.O=C([O-])c1nn[n-]n1.[Cl-].[Co+3]
inactive: [1] -0.8% | [2] -1.1% | [3] 7.15% | [4] 23.4% | [5] 3.75% | [6] -7.5%

O=C(O)C(C(=O)O)C(c1cccc([N+](=O)[O-])c1)C(c1ccccc1)[N+](=O)[O-] (configuration not stated)
inactive: [1] 52.5% | [2] 18.2% | [3] 45.5% | [4] 12.2% | [5] 22.2% | [6] 37.7%

COC(=O)C(=C(C)C)S(=O)c1ccccc1 (configuration not stated)
inactive: [1] -9.85% | [2] 1.4% | [3] -3.55% | [4] -16% | [5] -13.6% | [6] 3.45%

O=c1[nH]c2cccnc2[nH]c1=O
inactive: [1] -8% | [2] -44% | [3] -32.8% | [4] 4% | [5] -32.5% | [6] -2.05%

C/C(CCc1ccccc1Br)=N/NC(N)=O
inactive: [1] -11.1% | [2] -0.9% | [3] -8.55% | [4] -34.4% | [5] 2.6% | [6] -11.3%

Cc1cc(O)c(C(C)C)cc1N=Cc1ccccc1O
inactive: [1] -38.4% | [2] -23.6% | [3] -58.2% | [4] -29.7% | [5] -21.6% | [6] -5.8%

COC(=O)CCCc1c[nH]c2ccccc12
inactive: [1] 7.2% | [2] -9.8% | [3] -3.9% | [4] -0.95% | [5] 14.2% | [6] -1.05%

O=c1cn[nH]c2c(Br)cc(Br)cc12
inactive: [1] 12% | [2] -0.3% | [3] -1.6% | [4] 2.65% | [5] -9.9% | [6] 16.4%

CC(C)(C)OC(=O)NC(Cc1ccccc1)C(=O)N[C@H]1c2ccsc2/C(=N/O)[C@H]1O (some centres not stated)
inactive: [1] -9.2% | [2] -6.95% | [3] 3.8% | [4] 9.15% | [5] -4.85% | [6] 29.9%

O=C(Nc1ccccc1)O/N=C(/c1ccccc1)c1cccnc1
inactive: [1] 15.2% | [2] -5.1% | [3] 13.2% | [4] -3.3% | [5] 15.2% | [6] 6.3%

Cc1cccc2c1-c1c(C)cccc1C(Cl)S(=O)(=O)C2 (configuration not stated)
inactive: [1] 1.25% | [2] -4.6% | [3] -9.05% | [4] 4.55% | [5] 6.85% | [6] -1.65%

Nc1nc2c(c(=O)[nH]1)CN(c1ccc(S(N)(=O)=O)cc1)CN2
inactive: [1] 25.9% | [2] -24.6% | [3] 0.5% | [4] -7.45% | [5] -26.4% | [6] -12.3%

N#CC1CCCCCC1
inactive: [1] 0.8% | [2] -12.4% | [3] 5.7% | [4] 2.6% | [5] 8.15% | [6] 5.85%

N#Cc1cc(F)c(N)c(F)c1
inactive: [1] -2.25% | [2] 7.95% | [3] 2.2% | [4] 9.95% | [5] -0.35% | [6] 3.8%

O=[N+]([O-])c1ccc(-c2ccc([N+](=O)[O-])cc2)cc1
inactive: [1] -2.05% | [2] -0.95% | [3] 7.7% | [4] -38.5% | [5] 22.6% | [6] -13.3%

Cc1cc(C)c2nc(N)sc2c1
inactive: [1] 24.3% | [2] 9.35% | [3] -5.8% | [4] -4.45% | [5] 12.4% | [6] 30.1%

Cc1ccc(S(=O)(=O)NNC(=O)c2ccc[nH]2)cc1
inactive: [1] -1.5% | [2] -24.2% | [3] -7.85% | [4] 7.65% | [5] 9.9% | [6] 6.35%

CCC1(C)C=Cc2c(cc(OC)c3c(=O)c4ccccc4n(C)c23)O1 (configuration not stated)
inactive: [1] -21.8% | [2] -27.4% | [3] -33.8% | [4] -19.6% | [5] 4.05% | [6] -26.4%

CCCCOc1ccc(N)cn1
inactive: [1] -5.05% | [2] -4.85% | [3] 6.15% | [4] -16.4% | [5] 32.7% | [6] -5.45%

Cc1cccc[n+]1CC(=O)c1ccccc1[N+](=O)[O-]
inactive: [1] -5% | [2] 6.85% | [3] -3.3% | [4] -6.55% | [5] -20.6% | [6] 8.1%

COc1ccc2c(c1)CCC(c1nc3ccc(C)cc3[nH]c1=O)C2=O (configuration not stated)
inactive: [1] 7.95% | [2] 8.5% | [3] 7.95% | [4] 9.1% | [5] -4.65% | [6] 22.6%

CCOC(=O)c1cnc2ccccc2c1
inactive: [1] 3.65% | [2] 6.8% | [3] 5.95% | [4] -44.9% | [5] -1.15% | [6] 3.3%

O=C(CC(c1ccccc1)N1CCCCC1)OC(c1ccccc1)c1ccc(Br)cc1 (configuration not stated)
inactive: [1] 12.9% | [2] 4.05% | [3] 11.6% | [4] 7.95% | [5] 6.4% | [6] 2.8%

O=C1CCCc2[nH]c3ccc(Cl)cc3c21
inactive: [1] -1.9% | [2] 0.3% | [3] -10.9% | [4] -21.9% | [5] -14.2% | [6] 12.9%

Cn1c(NCCN2CCCCC2)c(C(=O)/C=C/c2ccccc2)c(=O)n(C)c1=O
inactive: [1] 15.3% | [2] 19.4% | [3] 8.65% | [4] 17.6% | [5] -1.5% | [6] 20.8%

O=Cc1ccc(-c2cccc([N+](=O)[O-])c2)s1
inactive: [1] 4.9% | [2] 6.1% | [3] -14.1% | [4] 19.9% | [5] 6.1% | [6] 1.85%
